Molecules are shown by their SMILES. “And” between values parts separate entries of the source, which are not always exact repeats. Equal entries are not always repeated.

The term inhibition denotes the relative decrease from the control value, in per cent.

The target of assay [1] is T1, Tyrosine-protein kinase ITK/TSK (Homo sapiens) (UniProt Q08881).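 Also: values are mean percent inhibition of ITK from the GSK PKIS screen.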
T1 sequence (whole entry): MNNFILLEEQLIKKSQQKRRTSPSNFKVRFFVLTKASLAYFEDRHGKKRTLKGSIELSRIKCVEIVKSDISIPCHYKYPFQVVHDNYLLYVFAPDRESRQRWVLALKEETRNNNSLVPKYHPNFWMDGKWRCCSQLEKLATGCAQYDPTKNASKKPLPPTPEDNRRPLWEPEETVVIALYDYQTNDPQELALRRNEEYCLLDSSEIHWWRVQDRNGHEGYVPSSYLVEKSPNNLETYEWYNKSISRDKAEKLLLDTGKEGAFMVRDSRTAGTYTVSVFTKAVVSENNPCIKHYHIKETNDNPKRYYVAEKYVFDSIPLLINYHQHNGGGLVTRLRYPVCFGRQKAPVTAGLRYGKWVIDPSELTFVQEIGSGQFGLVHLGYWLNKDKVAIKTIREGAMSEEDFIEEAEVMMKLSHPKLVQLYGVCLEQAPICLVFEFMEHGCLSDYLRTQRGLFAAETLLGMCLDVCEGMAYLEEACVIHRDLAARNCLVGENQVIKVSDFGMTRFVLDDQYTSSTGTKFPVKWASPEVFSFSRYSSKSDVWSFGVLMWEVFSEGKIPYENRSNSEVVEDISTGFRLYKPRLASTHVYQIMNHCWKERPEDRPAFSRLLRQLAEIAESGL
To be noted: at 1 µM.

Assay [2] concerns the target Tyrosine-protein kinase JAK1 (Homo sapiens) (UniProt P23458). To be noted: at 0.1 µM.
The target is the same in assay [3]. To be noted: at 1 µM.
The target of assay [4] is Tyrosine-protein kinase JAK2 (Homo sapiens) (UniProt O60674). As to conditions: at 0.1 µM.
Sequence of Tyrosine-protein kinase JAK2 (Homo sapiens) (O60674 whole entry): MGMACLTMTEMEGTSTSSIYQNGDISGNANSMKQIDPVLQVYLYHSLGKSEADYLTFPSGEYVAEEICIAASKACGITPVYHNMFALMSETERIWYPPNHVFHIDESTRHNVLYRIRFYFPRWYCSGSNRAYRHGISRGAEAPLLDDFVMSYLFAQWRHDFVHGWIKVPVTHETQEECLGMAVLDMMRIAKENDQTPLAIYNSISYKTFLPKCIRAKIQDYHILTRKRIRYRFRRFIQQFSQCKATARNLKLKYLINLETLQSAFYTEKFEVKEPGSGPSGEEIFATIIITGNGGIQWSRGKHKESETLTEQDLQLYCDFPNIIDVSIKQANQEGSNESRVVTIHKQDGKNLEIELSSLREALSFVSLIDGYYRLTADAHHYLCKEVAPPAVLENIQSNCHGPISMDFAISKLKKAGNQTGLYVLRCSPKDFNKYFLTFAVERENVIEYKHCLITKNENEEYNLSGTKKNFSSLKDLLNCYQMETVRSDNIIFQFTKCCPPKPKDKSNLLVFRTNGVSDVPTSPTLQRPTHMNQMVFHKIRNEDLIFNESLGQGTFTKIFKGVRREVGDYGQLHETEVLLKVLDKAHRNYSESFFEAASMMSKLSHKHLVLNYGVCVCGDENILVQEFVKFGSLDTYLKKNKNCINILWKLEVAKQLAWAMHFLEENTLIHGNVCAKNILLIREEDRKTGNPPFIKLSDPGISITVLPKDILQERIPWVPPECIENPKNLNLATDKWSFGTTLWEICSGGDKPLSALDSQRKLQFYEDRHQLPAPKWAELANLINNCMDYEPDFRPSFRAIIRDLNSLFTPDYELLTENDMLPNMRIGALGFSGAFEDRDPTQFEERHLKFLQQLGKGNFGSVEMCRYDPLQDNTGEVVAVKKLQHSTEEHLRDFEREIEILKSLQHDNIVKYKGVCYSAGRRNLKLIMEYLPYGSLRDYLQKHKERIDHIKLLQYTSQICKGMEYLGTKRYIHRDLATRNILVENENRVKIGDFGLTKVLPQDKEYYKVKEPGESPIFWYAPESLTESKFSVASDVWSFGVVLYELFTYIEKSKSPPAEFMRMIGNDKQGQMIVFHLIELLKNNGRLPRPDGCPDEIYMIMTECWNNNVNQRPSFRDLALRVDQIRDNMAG
For assay [5] the target is unchanged. To be noted: at 1 µM.
In assay [6] the target is T2, Tyrosine-protein kinase JAK3 (Homo sapiens) (UniProt P52333).
T2 sequence (whole entry): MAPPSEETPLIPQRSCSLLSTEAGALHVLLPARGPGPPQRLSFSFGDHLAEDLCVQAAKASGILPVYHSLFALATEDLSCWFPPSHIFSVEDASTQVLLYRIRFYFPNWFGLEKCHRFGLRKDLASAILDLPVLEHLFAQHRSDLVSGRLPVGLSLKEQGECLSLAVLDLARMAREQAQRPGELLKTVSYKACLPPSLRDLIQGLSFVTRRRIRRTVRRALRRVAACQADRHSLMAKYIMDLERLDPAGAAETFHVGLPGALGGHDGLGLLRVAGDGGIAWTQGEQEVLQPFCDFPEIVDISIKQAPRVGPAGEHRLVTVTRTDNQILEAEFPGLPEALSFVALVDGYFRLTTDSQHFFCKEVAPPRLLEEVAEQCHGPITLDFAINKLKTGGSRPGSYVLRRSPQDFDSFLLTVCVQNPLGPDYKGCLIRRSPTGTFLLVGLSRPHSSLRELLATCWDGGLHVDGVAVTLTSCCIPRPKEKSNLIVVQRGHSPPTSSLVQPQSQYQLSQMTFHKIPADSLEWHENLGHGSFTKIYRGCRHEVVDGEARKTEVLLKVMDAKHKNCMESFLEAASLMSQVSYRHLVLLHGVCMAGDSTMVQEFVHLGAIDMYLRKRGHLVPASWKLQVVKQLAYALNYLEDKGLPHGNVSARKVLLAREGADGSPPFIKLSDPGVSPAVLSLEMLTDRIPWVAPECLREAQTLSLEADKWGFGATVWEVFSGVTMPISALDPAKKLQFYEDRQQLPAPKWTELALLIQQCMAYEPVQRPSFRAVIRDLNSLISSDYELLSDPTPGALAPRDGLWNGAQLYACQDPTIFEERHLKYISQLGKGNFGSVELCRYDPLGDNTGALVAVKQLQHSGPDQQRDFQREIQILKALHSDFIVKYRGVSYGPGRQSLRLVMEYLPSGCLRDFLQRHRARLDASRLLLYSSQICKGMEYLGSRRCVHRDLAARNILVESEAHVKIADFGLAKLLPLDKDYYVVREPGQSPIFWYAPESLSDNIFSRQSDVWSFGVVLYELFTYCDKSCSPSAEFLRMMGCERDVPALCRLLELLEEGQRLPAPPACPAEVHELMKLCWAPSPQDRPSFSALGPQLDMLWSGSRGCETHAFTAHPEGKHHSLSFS
To be noted: at 0.1 µM.

In assay [7] the target is T2, Tyrosine-protein kinase JAK3 (Homo sapiens). As to conditions: at 1 µM.
Assay [8] has as its target Vascular endothelial growth factor receptor 2 (Homo sapiens) (UniProt P35968). To be noted: at 0.1 µM.
Assay [9] has the same target. As to conditions: at 1 µM.
Assay [10] concerns the target Mast/stem cell growth factor receptor Kit (Homo sapiens) (UniProt P10721). To be noted: at 0.1 µM.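 Also: values are mean inhibition of KIT, from the GSK PKIS dataset.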

Sequence of Tyrosine-protein kinase JAK1 (Homo sapiens) (P23458 whole entry): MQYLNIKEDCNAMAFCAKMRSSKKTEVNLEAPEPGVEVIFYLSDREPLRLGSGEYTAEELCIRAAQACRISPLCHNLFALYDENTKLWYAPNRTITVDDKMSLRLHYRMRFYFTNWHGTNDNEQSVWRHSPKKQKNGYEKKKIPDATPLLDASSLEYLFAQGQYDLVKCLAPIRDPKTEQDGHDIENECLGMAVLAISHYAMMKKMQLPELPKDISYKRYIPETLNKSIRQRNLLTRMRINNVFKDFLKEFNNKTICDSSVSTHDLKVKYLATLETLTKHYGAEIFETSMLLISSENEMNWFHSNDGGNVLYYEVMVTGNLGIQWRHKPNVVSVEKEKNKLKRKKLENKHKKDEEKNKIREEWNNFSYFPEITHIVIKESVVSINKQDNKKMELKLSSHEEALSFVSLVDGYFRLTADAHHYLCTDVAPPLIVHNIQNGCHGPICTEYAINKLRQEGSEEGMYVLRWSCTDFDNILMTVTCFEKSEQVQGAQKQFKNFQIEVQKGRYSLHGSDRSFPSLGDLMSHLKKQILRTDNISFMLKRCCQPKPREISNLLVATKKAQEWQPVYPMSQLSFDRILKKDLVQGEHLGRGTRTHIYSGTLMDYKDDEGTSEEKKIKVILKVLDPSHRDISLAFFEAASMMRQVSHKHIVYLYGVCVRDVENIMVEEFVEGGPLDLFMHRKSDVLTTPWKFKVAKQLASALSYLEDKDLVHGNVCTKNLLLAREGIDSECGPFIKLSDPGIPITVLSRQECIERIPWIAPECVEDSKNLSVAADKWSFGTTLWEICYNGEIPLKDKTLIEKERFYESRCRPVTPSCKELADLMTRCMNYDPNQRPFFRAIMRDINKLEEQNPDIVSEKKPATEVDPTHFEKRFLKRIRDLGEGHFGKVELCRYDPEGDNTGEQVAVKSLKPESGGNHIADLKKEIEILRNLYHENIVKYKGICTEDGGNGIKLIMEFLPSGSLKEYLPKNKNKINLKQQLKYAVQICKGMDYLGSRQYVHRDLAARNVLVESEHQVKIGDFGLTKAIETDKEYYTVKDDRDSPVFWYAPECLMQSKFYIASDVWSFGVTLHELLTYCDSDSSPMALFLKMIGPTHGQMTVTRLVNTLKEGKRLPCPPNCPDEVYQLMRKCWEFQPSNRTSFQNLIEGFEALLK
Sequence of Vascular endothelial growth factor receptor 2 (Homo sapiens) (P35968 whole entry): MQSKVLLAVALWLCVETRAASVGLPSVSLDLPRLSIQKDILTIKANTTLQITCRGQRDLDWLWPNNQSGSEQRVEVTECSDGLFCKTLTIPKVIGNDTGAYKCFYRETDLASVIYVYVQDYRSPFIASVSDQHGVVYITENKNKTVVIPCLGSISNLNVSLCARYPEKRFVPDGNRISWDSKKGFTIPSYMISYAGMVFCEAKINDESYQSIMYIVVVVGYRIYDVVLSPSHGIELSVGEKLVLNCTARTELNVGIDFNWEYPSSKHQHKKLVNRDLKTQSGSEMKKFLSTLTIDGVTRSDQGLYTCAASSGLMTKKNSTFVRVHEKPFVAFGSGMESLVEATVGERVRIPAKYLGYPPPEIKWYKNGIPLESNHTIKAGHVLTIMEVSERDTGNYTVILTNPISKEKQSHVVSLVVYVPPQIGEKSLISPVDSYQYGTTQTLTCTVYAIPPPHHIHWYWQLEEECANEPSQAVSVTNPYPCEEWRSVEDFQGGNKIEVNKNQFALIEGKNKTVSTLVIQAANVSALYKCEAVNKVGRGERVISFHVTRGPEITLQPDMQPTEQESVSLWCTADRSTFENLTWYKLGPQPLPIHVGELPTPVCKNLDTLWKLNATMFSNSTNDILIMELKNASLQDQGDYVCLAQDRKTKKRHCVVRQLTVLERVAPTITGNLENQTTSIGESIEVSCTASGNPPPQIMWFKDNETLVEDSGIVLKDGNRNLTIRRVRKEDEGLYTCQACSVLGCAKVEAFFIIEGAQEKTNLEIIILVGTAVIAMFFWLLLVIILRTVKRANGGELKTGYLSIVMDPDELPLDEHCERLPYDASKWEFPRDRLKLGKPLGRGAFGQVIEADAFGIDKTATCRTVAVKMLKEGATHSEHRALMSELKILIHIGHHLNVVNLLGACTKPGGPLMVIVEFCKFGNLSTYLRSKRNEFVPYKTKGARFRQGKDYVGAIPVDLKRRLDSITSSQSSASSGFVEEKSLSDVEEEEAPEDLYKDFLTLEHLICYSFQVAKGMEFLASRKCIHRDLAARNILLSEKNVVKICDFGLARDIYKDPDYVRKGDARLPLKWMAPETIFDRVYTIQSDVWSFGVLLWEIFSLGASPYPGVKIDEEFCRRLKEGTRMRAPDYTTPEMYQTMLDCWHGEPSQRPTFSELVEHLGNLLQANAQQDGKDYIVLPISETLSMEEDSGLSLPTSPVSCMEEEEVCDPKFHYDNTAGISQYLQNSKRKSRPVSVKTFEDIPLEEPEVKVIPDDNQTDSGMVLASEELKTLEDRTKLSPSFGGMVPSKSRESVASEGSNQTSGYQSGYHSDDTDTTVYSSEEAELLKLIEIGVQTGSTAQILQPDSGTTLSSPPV
Sequence of Mast/stem cell growth factor receptor Kit (Homo sapiens) (P10721 whole entry): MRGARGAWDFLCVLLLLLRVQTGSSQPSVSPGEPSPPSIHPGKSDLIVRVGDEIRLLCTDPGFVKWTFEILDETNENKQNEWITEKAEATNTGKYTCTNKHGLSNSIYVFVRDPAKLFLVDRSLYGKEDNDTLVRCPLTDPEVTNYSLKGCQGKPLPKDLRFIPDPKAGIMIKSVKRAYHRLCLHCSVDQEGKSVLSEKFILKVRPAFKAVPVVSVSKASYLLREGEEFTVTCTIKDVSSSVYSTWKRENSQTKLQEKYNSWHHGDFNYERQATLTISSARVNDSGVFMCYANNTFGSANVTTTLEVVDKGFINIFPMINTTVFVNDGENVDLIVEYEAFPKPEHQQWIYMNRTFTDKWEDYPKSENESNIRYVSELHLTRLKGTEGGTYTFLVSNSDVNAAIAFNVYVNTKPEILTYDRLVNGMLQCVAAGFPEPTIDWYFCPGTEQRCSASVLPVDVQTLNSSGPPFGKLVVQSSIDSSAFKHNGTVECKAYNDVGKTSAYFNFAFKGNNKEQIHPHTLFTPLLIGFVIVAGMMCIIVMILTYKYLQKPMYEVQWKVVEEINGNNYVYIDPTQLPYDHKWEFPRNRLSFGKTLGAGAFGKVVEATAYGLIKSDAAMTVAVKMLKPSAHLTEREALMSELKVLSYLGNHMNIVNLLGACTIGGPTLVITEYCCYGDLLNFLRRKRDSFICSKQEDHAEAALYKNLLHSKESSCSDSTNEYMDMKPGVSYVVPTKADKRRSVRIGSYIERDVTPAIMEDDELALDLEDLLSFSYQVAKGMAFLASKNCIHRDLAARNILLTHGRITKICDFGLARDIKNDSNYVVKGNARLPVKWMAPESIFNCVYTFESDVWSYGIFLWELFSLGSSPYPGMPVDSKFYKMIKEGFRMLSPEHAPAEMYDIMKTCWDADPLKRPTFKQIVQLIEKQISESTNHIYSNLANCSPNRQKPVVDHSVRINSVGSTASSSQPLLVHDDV

In the case of `CS(=O)(=O)CCNCc1ccoc1-c1ccc2ncnc(Nc3ccc(OCc4ccccc4)cc3)c2c1`, the inhibition is 1.03% in assay [1]; -1.22% in assay [2]; -0.53% in assay [3]; -0.17% in assay [4]; -0.95% in assay [5]; -0.19% in assay [6]. The inhibition was determined as 0.82% in assay [7], 3.88% in assay [8], 5.6% in [9] and 1.94% in assay [10].
Regarding `Nc1ncnc2occ(-c3ccc(NC(=O)Nc4cc(C(F)(F)F)ccc4F)cc3)c12`, the inhibition in assay [1] is 7.9% and 3.04%; in [2] it was -0.01% and -6.67%; in assay [3], 8.18% and -2.37%; in assay [4], 2.05% and -0.57%; in [5], 18.8% and 7.54%; in [6], -0.84% and 0.28%. Besides, the inhibition in assay [7] is 1.36% and 1%; in assay [8] it was 63.8% and 54%; in assay [9], 71.1% and 78.2%; in [10], 90.2% and 85.7%.
As for `NS(=O)(=O)c1ccc(N/N=C2\C(=O)Nc3ccc(C(=O)NCc4ccncc4)cc32)cc1`, the inhibition in assay [1] was 3.12%; in assay [2] it was 3.77%; in assay [3], 9.66%; in [4], 0.74%; in assay [5], 1.38%; in assay [6], -0.81%. Also, the inhibition in [7] worked out at 6.2%; in [8], 7.35%; in assay [9], 34.5%; in assay [10], 4.44%.
Turning to `OCCCNc1nccc(-c2c(-c3ccc(F)cc3)nn3cc(C(F)(F)F)ccc23)n1`, the inhibition is 0.19% in [1]; -0.95% in assay [2]; -4.2% in assay [3]; 1.8% in [4]; 0.99% in assay [5]; 0.08% in assay [6]. For the same compound, the inhibition is 1.33% in [7], 4.84% in [8], 6.21% in assay [9] and 3.28% in [10].
For the compound `Nc1nccc(-c2c(-c3ccc(F)cc3)ncn2C2CCNCC2)n1`, the inhibition in [1] is -0.06% and 1.58%; in assay [2] it was -5.03% and -2.79%; in assay [3] it was 1.1% and 3.47%; in assay [4], -1.85% and 0.8%; in [5], -1.57% and 1.93%; in assay [6], 0.47% and 0.86%. Further, the inhibition in assay [7] was 2.72% and 2.66%; in assay [8] it was -2.27% and 1.08%; in assay [9], 2.47% and 2.78%; in assay [10] it was -3.74% and 1.54%.
For the compound `CCn1c(-c2nonc2N)nc2cncc(C(=O)NCCNC)c21`, the inhibition in assay [1] was 0.3%; in assay [2] it was 0.48%; in assay [3], 2.04%; in assay [4] it was 2.49%; in assay [5], 0.73%; in assay [6], -3.8%. Further, the inhibition in assay [7] was -2.17%; in assay [8] it was 4.45%; in assay [9], 13.5%; in assay [10] it was 6.23%.
As to `COC(=O)Nc1nc2ccc(Oc3ccc(NC(=O)Nc4cc(C(F)(F)F)ccc4F)cc3)cc2s1`, the inhibition in assay [1] is 2.72%; in assay [2], 0.07%; in assay [3], 9.06%; in assay [4], 1.98%; in [5], 7.31%; in assay [6], -0.26%. In addition, the inhibition in assay [7] is 0.75%; in [8], 69.8%; in [9] it was 85.1%; in [10] it was 17.9%.
As for `CC(C)c1ccc(-c2cc(-c3c[nH]nc3-c3ccccn3)ccn2)cc1`, the inhibition in assay [1] is 1.69%; in assay [2] it was -1.37%; in [3], 1.1%; in [4], 0.74%; in assay [5], 0.23%; in assay [6] it was 0.23%. Moreover, the inhibition in assay [7] turned out to be 0.8%; in assay [8], 9.43%; in assay [9], 32.4%; in assay [10], 0.6%.
As to `COc1ccc(-c2nn3ncccc3c2-c2ccnc(Nc3ccc(F)c(F)c3)n2)cc1`, the inhibition in [1] was 3.13%; in assay [2] it was 3.71%; in assay [3], 14.6%; in [4], 0.73%; in assay [5] it was 1.18%; in assay [6], -1.36%. Further, the inhibition amounted to 0.8% in assay [7], 6.9% in assay [8], 20.6% in [9] and 7.56% in assay [10].
Turning to `Nc1nonc1-c1nc2cnccc2n1C1CC1`, the inhibition in [1] is 1.67% and -2.42%; in assay [2], 0.26% and 0.62%; in [3], -0.07% and 3.24%; in assay [4], 0.87% and 1.12%; in assay [5], 3.76% and 0.55%; in assay [6], 4.13% and -4.12%. Further, the inhibition in assay [7] is 4.66% and -3.11%; in assay [8], 14.3% and 13.8%; in assay [9] it was 54.2% and 52%; in [10] it was 4.06% and 2.58%.
Take `COc1cc2c(cc1Nc1nc(Nc3cccc(F)c3C(N)=O)c3cc[nH]c3n1)N(C(=O)CN1CCN(C(C)C)CC1)CC2`: the inhibition was 4.16% in assay [1]; -0.19% in assay [2]; -3.81% in assay [3]; 0.65% in [4]; 2.21% in [5]; 0.64% in assay [6]. Further, the inhibition in assay [7] is 6.68%; in assay [8] it was 0.99%; in [9], 9.98%; in assay [10], -1.31%.
Consider `NS(=O)(=O)c1cccc(N/C=C2\C(=O)Nc3ccccc32)c1`, for which the inhibition was 3.54% in [1]; 2.83% in assay [2]; 6.08% in assay [3]; 1.37% in assay [4]; 2.13% in assay [5]; -2% in [6]. Also, the inhibition turned out to be 0.9% in assay [7], 9.08% in [8], 35.3% in assay [9] and 16.4% in [10].
Regarding `CN1CCC(n2cnc(-c3ccc(F)cc3)c2-c2ccnc(NCCO)n2)CC1`, the inhibition was 2.24% in assay [1]; 4.93% in assay [2]; 7.32% in [3]; 0.46% in [4]; 1.42% in [5]; -2.19% in assay [6]. Besides, the inhibition in [7] is -0.11%; in assay [8], 5.3%; in assay [9], 9.32%; in [10], 4.45%.
Take `CS(=O)(=O)Nc1ccc(-c2ccc3c(NC(=O)C4CC4)n[nH]c3c2)cc1`: the inhibition was 4.27% in assay [1]; 2.35% in [2]; -1.13% in [3]; 1.06% in assay [4]; 2.88% in assay [5]; -0.85% in assay [6]. Also, the inhibition in assay [7] was 1.11%; in [8], 4.26%; in [9], 9.88%; in assay [10], 1.72%.
For the compound `Fc1ccc(Nc2nccc(-c3c(-c4ccc(C(F)(F)F)cc4)nn4ncccc34)n2)cc1F`, the inhibition in assay [1] was 2.42%; in assay [2] it was 2.03%; in assay [3], 0.13%; in assay [4] it was 1.44%; in assay [5] it was 2.24%; in assay [6], -1.12%. In addition, the inhibition in assay [7] came to 0.59%; in assay [8], 5.73%; in [9], 7.03%; in [10] it was 4.14%.
Turning to `CN1CCN(Cc2ccc(-c3cc4ncnc(Nc5ccc(OCc6cccc(F)c6)c(Cl)c5)c4s3)o2)CC1`, the inhibition in assay [1] is 2.43% and 2.68%; in [2], 1.06% and 6.88%; in assay [3] it was 3.27% and 18.5%; in assay [4], 0.99% and 0.67%; in assay [5], 0.57% and 0.86%; in assay [6] it was -2.47% and -0.74%. Besides, the inhibition in assay [7] is -1.79% and -0.23%; in [8], 7.34% and 7.83%; in assay [9], 24% and 24.2%; in [10], 3.38% and 6.79%.

Source of the values: ChEMBL document CHEMBL1961873, “Compounds: GSK PKIS; Assays: Nanosyn kinase panel” (2012).
